# Results from ChEMBL document CHEMBL1961873, “Compounds: GSK PKIS; Assays: Nanosyn kinase panel” (2012).
# What was measured:
# [1] = target: T1, Tyrosine-protein kinase receptor TYRO3 (Homo sapiens) (UniProt Q06418); conditions: at 1 µM
# T1 sequence (whole entry): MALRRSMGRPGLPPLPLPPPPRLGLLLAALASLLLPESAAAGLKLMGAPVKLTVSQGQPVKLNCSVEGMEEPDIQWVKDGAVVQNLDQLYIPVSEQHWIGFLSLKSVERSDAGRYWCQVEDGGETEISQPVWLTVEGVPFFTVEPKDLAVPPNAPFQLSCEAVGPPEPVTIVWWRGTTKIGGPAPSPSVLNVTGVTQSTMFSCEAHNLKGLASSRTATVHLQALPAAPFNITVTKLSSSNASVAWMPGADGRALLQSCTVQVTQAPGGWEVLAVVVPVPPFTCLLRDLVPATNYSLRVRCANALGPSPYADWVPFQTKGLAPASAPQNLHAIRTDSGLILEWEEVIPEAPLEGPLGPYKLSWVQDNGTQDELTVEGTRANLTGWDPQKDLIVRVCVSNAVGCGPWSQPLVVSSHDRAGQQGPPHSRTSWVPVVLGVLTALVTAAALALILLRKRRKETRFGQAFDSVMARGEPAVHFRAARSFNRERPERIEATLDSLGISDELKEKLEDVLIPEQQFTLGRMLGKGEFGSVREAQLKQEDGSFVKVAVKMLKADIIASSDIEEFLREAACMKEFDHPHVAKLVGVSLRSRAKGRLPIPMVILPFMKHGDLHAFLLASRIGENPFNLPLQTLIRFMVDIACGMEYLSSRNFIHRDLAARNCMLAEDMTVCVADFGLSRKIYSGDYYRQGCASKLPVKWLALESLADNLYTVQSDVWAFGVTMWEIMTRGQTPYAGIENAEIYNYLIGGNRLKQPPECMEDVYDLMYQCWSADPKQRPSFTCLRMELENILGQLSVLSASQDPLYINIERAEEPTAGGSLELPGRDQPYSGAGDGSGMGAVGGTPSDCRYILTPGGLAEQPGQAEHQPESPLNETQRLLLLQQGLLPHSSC
# [2] = target: Tyrosine-protein kinase Yes (Homo sapiens) (UniProt P07947); conditions: at 0.1 µM
# Tyrosine-protein kinase Yes (Homo sapiens), sequence (P07947 2-543 limits assumed): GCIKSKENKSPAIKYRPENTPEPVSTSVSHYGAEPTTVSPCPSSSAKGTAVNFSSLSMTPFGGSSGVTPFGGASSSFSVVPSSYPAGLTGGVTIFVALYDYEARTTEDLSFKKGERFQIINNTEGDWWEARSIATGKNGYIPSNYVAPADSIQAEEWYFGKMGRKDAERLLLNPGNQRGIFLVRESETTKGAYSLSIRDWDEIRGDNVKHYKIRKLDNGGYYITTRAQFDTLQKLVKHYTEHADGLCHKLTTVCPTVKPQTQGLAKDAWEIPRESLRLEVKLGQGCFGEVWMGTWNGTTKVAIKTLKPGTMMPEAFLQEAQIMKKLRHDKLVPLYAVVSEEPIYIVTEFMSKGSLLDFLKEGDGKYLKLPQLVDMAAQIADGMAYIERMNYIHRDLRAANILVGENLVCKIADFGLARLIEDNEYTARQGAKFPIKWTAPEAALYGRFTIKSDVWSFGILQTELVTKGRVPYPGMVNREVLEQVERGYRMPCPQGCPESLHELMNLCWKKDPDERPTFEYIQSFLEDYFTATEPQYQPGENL
# [3] = target: Tyrosine-protein kinase Yes (Homo sapiens) (UniProt P07947); conditions: at 1 µM
# [4] = target: T2, Tyrosine-protein kinase ZAP-70 (Homo sapiens) (UniProt P43403); conditions: at 0.1 µM
# T2 sequence (whole entry): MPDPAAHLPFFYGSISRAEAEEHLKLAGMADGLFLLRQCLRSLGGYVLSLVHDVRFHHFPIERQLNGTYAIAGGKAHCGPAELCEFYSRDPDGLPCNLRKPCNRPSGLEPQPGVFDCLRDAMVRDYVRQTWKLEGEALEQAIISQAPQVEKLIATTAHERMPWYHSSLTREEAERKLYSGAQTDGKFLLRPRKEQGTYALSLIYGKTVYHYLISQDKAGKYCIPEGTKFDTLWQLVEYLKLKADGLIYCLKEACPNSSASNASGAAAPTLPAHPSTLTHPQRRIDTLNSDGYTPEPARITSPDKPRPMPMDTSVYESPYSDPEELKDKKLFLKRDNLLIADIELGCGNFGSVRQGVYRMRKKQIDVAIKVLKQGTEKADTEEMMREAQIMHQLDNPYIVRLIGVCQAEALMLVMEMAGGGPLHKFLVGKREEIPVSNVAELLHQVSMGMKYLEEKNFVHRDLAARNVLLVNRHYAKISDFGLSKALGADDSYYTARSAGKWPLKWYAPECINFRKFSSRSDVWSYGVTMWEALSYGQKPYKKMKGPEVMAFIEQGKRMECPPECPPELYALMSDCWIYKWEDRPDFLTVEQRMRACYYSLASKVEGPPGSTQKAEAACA
# [5] = target: T2, Tyrosine-protein kinase ZAP-70 (Homo sapiens); conditions: at 1 µM
# [6] = target: Serine/threonine-protein kinase B-raf (Homo sapiens) (UniProt P15056); conditions: at 0.1 µM
# Serine/threonine-protein kinase B-raf (Homo sapiens), sequence (P15056 whole entry): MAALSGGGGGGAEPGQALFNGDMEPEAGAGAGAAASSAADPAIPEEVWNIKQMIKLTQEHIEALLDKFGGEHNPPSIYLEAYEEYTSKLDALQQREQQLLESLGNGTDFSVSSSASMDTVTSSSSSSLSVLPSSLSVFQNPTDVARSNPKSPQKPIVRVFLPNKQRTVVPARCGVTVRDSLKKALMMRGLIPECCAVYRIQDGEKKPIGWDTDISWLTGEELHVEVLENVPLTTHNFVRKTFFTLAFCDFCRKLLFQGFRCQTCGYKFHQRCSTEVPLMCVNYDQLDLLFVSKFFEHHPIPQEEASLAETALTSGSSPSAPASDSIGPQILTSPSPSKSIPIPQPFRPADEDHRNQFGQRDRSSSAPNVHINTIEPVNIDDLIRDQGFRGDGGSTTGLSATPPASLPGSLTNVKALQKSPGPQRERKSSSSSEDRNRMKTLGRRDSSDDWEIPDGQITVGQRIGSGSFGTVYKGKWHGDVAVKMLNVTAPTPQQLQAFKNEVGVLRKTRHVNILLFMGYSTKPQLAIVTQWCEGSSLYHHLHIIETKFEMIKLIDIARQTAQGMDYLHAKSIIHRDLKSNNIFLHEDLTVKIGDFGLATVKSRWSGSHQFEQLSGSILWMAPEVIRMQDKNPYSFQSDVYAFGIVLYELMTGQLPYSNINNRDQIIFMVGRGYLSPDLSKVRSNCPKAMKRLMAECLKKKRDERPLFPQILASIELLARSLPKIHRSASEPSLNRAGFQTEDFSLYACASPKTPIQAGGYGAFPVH
# [7] = target: Serine/threonine-protein kinase B-raf (Homo sapiens) (UniProt P15056); conditions: at 1 µM
# [8] = test system: Serine/threonine-protein kinase B-raf (Homo sapiens), P15056 [V600E]; conditions: at 0.1 µM
# Serine/threonine-protein kinase B-raf (Homo sapiens), P15056 [V600E], sequence (P15056 whole entry V600E): as the sequence (P15056 whole entry) above, with V600E counted along it
# [9] = test system: Serine/threonine-protein kinase B-raf (Homo sapiens), P15056 [V600E]; conditions: at 1 µM
# [10] = target: RAF proto-oncogene serine/threonine-protein kinase (Homo sapiens) (UniProt P04049); conditions: at 0.1 µM
# RAF proto-oncogene serine/threonine-protein kinase (Homo sapiens), sequence (P04049 whole entry): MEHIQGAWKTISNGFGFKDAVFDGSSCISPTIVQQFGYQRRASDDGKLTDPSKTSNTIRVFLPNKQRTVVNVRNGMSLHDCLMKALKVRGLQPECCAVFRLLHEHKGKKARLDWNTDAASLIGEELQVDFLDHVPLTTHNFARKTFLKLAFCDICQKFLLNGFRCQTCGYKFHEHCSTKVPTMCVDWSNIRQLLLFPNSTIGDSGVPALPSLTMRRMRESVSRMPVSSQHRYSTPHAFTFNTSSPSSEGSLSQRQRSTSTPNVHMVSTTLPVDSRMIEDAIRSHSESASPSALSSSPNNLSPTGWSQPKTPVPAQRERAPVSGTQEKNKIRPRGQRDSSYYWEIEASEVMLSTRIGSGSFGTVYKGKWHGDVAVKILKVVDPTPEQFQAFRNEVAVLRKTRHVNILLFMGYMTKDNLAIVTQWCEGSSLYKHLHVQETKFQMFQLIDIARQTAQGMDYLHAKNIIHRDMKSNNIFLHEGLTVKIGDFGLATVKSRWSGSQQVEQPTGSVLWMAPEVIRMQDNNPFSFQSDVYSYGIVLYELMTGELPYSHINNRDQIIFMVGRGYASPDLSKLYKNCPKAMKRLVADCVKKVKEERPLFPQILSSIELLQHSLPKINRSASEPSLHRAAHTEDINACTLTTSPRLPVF
# [11] = target: RAF proto-oncogene serine/threonine-protein kinase (Homo sapiens) (UniProt P04049); conditions: at 1 µM
# [12] = target: T3, Interleukin-1 receptor-associated kinase 4 (Homo sapiens) (UniProt Q9NWZ3); conditions: at 0.1 µM
# T3 sequence (whole entry): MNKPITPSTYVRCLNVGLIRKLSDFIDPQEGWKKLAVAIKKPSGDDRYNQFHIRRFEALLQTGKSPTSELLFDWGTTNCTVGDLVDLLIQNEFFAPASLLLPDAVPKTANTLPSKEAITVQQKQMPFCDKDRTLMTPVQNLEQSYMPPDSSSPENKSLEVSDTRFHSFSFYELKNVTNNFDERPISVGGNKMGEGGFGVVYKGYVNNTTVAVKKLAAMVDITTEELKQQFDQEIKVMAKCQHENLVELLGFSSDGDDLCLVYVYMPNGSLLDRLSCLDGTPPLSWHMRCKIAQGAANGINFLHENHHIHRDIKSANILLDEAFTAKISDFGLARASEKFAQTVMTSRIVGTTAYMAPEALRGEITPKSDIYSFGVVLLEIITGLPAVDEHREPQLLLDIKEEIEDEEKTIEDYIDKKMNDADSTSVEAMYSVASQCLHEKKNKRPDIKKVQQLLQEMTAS
# [13] = target: T3, Interleukin-1 receptor-associated kinase 4 (Homo sapiens); conditions: at 1 µM
# [14] = target: Leucine-rich repeat serine/threonine-protein kinase 2 (Homo sapiens) (UniProt Q5S007); conditions: at 0.1 µM
# Leucine-rich repeat serine/threonine-protein kinase 2 (Homo sapiens), sequence (Q5S007 whole entry): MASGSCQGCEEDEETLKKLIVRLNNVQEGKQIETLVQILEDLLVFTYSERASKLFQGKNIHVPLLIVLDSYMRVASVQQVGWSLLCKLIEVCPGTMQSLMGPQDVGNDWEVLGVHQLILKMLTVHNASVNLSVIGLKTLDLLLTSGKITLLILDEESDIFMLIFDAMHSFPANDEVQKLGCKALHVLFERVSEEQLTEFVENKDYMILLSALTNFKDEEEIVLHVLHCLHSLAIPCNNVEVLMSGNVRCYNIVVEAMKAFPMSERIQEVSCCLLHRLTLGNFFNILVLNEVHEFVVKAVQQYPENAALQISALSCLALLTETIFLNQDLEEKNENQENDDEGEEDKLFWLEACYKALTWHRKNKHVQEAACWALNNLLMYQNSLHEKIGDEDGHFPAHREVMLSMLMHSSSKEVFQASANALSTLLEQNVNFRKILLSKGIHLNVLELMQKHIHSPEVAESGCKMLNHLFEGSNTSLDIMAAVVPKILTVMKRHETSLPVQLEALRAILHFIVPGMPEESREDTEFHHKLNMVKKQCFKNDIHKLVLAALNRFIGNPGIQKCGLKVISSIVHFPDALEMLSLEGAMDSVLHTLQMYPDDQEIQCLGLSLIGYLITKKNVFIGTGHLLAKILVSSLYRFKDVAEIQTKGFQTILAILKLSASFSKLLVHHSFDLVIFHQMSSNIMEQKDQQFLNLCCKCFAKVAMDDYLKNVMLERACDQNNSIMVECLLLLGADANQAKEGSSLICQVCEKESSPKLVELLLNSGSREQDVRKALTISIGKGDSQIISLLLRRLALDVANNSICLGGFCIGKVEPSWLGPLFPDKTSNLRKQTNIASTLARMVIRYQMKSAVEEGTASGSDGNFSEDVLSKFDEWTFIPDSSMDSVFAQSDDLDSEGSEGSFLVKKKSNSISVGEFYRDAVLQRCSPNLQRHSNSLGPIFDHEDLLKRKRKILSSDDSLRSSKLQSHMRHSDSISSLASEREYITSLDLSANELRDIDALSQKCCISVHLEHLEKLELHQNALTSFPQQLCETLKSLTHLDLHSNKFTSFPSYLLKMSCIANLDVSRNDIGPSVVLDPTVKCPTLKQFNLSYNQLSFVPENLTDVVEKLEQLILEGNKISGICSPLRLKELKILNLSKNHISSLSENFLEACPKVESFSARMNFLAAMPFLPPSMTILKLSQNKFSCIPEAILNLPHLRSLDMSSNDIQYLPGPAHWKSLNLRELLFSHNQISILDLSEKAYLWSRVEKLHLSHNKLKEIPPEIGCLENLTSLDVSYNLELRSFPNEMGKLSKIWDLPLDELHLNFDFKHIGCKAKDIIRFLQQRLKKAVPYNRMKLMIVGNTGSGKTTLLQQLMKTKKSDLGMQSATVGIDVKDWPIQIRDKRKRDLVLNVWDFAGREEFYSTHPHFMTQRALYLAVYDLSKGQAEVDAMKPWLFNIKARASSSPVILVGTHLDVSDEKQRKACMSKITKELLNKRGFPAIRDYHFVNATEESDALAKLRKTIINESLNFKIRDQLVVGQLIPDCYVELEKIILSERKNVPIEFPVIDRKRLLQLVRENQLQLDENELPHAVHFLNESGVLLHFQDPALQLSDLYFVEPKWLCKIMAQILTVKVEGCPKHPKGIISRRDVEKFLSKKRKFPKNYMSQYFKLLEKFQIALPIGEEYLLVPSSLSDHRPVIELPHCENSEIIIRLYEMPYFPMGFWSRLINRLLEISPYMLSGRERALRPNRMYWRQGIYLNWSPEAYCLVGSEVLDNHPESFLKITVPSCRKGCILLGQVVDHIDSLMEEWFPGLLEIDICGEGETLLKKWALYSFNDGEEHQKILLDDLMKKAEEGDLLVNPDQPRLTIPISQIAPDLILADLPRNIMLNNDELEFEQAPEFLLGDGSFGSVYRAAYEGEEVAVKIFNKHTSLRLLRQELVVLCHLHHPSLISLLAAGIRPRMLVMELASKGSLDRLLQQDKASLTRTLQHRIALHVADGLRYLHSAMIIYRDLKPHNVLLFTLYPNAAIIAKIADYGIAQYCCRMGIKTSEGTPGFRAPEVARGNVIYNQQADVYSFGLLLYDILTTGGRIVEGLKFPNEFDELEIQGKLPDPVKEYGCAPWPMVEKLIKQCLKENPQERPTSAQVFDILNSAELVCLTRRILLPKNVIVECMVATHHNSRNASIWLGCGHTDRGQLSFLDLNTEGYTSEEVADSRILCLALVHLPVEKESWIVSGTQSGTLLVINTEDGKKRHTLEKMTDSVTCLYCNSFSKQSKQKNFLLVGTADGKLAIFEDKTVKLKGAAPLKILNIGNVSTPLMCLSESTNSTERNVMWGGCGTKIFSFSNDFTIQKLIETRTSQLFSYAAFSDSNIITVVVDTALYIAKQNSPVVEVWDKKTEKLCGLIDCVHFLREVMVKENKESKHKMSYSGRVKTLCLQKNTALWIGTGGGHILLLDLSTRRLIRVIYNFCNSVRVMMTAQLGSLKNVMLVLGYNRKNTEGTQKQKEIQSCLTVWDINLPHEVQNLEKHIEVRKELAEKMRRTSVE
# [15] = target: Leucine-rich repeat serine/threonine-protein kinase 2 (Homo sapiens) (UniProt Q5S007); conditions: at 1 µM
# [16] = test system: Leucine-rich repeat serine/threonine-protein kinase 2 (Homo sapiens), Q5S007 [G2019S]; conditions: at 0.1 µM
# Leucine-rich repeat serine/threonine-protein kinase 2 (Homo sapiens), Q5S007 [G2019S], sequence (Q5S007 whole entry G2019S): as the sequence (Q5S007 whole entry) above, with G2019S counted along it
# [17] = test system: Leucine-rich repeat serine/threonine-protein kinase 2 (Homo sapiens), Q5S007 [G2019S]; conditions: at 1 µM
Structure (SMILES),inhibition [1] [%],inhibition [2] [%],inhibition [3] [%],inhibition [4] [%],inhibition [5] [%],inhibition [6] [%],inhibition [7] [%],inhibition [8] [%],inhibition [9] [%],inhibition [10] [%],inhibition [11] [%],inhibition [12] [%],inhibition [13] [%],inhibition [14] [%],inhibition [15] [%],inhibition [16] [%],inhibition [17] [%]
CS(=O)(=O)CCN(CC#N)Cc1ccc(-c2ccc3ncnc(Nc4ccc(OCc5cccc(F)c5)c(Cl)c4)c3c2)o1,2.22,-1.67,2.4,-3.82,-0.8,4.46,1.74,1.42,2.17,0.21,-3.46,0.21,0.75,-6.54,-8.08,-3.2,-2.31
COc1ccc(-c2ccncc2)cc1C(N)=O,0.74,-1.44,3.66,-0.9,1.01,6.32,8.48,5.07,5.66,1.23,-2.86,1.8,2.34,2.67,5.73,4.45,9.13
Cc1cc(O)cc(C)c1/C=C/c1cncc(-c2nn[nH]n2)c1,11.2,5.57,41.3,-1.14,–,7.69,10.1,7.48,8.79,4.51,60.8,1.46,2.18,1.54,10.4,6.18,35.4
CNC(=O)c1cncc(/C=C/c2c(Cl)cccc2Cl)c1,4.06,3.3,17.2,0.11,1.58,6.39,10.5,3.03,4.23,5.08,0.92,1.25,2.37,0.98,7.19,5.24,14.7
CCn1c(-c2nonc2N)nc2c(C#CC(C)(C)O)nc(CN3CCCC3)cc21,-1.52,-0.41,5.7,2.82,1.75,-1.46,-1.6,-1.31,-0.8,-3.54,-7.96,3.31,-0.93,-0.1,1.92,0.81,3.54
Cc1cccc(-c2n[nH]cc2-c2ccc3ncccc3n2)n1,1.88,1.95,9.98,3.21,1.47,1.47,1.32,0.26,1.23,-0.77,–,1.85,0.21,1.67,10.1,2.43,10.6
O=C1NC(=O)C(c2ccc(Cl)cc2)=C1Nc1ccc(Cl)c(C(=O)O)c1,-3.28,-3.3,0.94,-3.81,-2.06,-1.66,-3.28,-4,-3.77,-4.76,–,-1.49,-0.81,-0.67,0.65,1.27,3.84
COc1cc2ncn(-c3cc(OCc4ccccc4Cl)c(C(N)=O)s3)c2cc1OC,9.65,3.58,17.9,-2.94,0.47,2.05,2.15,1.45,2.82,0.16,0.88,2.64,0.8,2.12,14.5,12,54.5
COc1cc2ncn(-c3cc(O[C@@H](C)c4ccccc4Cl)c(C(N)=O)s3)c2cc1OC,6,6.69,33.2,–,2.45,5.9,5.17,4.21,4.64,-0.12,4.09,1.23,2.08,10.9,50,24,64
Fc1cccc(COc2ccc(Nc3ncnc4sc(-c5cccs5)cc34)cc2Cl)c1,1.15,0.57,1.28,-1.83,1.54,1.35,2.73,1.62,1.65,1.45,-2.15,0.39,1.34,1.83,4.84,3.4,6.24
O=C1Nc2ccc(C(=O)c3ccco3)cc2C1=Cc1cc(Cl)c(O)c(Cl)c1,8.57,2.58,15.8,2.14,3.97,11.8,26.7,12.5,27.4,2.35,48.6,3.84,5.2,22.8,24,61.1,63.9
COc1cc(C=NNc2ncnc3c2cnn3-c2ccccc2)ccc1O,33.5,21.5,64.9,3.12,9.72,2.6,2.66,2.03,2.54,-0.56,-6.14,-2.02,3.98,7.59,22.3,7.59,40.8
COc1cc2ncn(-c3cc(O[C@H](C)c4ccccc4Cl)c(C(N)=O)s3)c2cc1OC,37.6,4.24,17.8,2.5,7.57,4.31,3.59,4.51,3.77,1.34,2.16,-1.67,3.82,5.85,21.6,12.1,51.9
Nc1ncnc2occ(-c3ccc(NC(=O)Nc4cc(C(F)(F)F)cc(C(F)(F)F)c4)cc3)c12,29.6,1.45,11.7,2.13,–,3.58,7.33,2.27,7.76,4.46,3.32,-4.93,1.16,9.63,16.7,4.56,26.1
NS(=O)(=O)c1ccc(N/N=C2\C(=O)Nc3ccc(C(=O)NCCc4c[nH]cn4)cc32)cc1,21.7,2.67,11.8,1.45,5.13,7,16.5,6.04,15.9,-2.7,–,-1.81,2.08,10.3,16.9,15.3,50
